Assay results from PubChem BioAssay AID1159580 (chemical genetic matrix, 2015).
The whole screen tested about 5,500 compounds, of which about 2,000 (36%) were called active. About 18% were inconclusive and are not listed. Rule as the data show it: active = normalized growth mostly below about 0.91 (no sharp cut-off); inconclusive = no clear call, values can overlap the other calls; inactive = mostly above about 0.92. This is one part of the list.

Assay: chemical genetic growth profiling, strain panel (AID 1159580);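 also: tested at 20 µM; growth read once vehicle control cultures reached saturation at 30 °C; 1 = growth at the plate median or of vehicle wells; lower values mean less growth of the strain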
Conditions: S. cerevisiae deletion strains, growth OD
[1] = locus YAL013W, strain DEP1, stronger effect = lower value
[2] = locus YAL040C, strain CLN3, stronger effect = lower value
[3] = locus YCL061C, strain MRC1 (second series), stronger effect = lower value
[4] = locus YDR150W, strain NUM1, stronger effect = lower value
[5] = locus YDR363W, strain ESC2, stronger effect = lower value
[6] = locus YER002W, strain NOP16, stronger effect = lower value
[7] = locus YJR075W, strain HOC1, stronger effect = lower value
[8] = locus YMR307W, strain GAS1, stronger effect = lower value
[9] = locus YNL175C, strain NOP13, stronger effect = lower value
[10] = locus YNL197C, strain WHI3, stronger effect = lower value
[11] = locus YNL224C, strain SQS1, stronger effect = lower value
[12] = locus YOR083W, strain WHI5 (second series), stronger effect = lower value

Measured: normalized growth

C[C@]12CCC(=O)C=C1CC[C@@H]1[C@@H]2CC[C@@]2(C)[C@H]1CC[C@]2(O)C(=O)CO
inactive: [1] 1.02 | [2] 1 | [3] 0.994 | [4] 0.994 | [5] 0.948 | [6] 0.98 | [7] 1 | [8] 1.01 | locus YNL153C, strain GIM3, stronger effect = lower value 0.938 | [9] 0.969 | [10] 0.975 | [11] 0.992 | [12] 0.966 | locus YPL241C, strain CIN2, stronger effect = lower value 1

CC(=O)[C@@]1(O)CC[C@H]2[C@@H]3CCC4=CC(=O)CC[C@]4(C)[C@H]3CC[C@@]21C
inactive: [1] 0.961 | [2] 0.947 | [3] 0.985 | [4] 1 | [5] 0.996 | [6] 0.967 | locus YGR078C, strain PAC10, stronger effect = lower value 0.975 | locus YGR229C, strain SMI1, stronger effect = lower value 1.01 | [7] 0.984 | [8] 0.979 | [9] 0.97 | [10] 0.966 | [11] 0.957 | [12] 1.03
